According to PubChem BioAssay (NCATS):
Results filed as inconclusive are left out. A number with no mark means an inactive call. The source made the active and inactive calls. Calls follow the shape of the dose curve; as a rule, active = well fitted inhibition curve with a large enough effect; inconclusive = small, poorly fitted or top-dose-only effect; inactive = flat fitted curve, though single readings scatter. Peptide text beside a SMILES is read from it.

Each compound was assayed on PAD (assay: qHTS profiling for inhibitors of Plasmodium falciparum proliferation (AID 504749; also: nearly all actives have a fitted effect of over 60% in size;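 as to activity, negative = inhibition: 0% = DMSO vehicle and full inhibition = artemisinin control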)). Settings: P. falciparum in erythrocytes, SYBR Green DNA, 72 h; series mostly up to 12.8 µM; activity, negative = inhibition: at the top concentration.
In short: (§1)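 Each compound contacts P. falciparum-infected red blood cells for 72 h at 37 C; lysis buffer (Tris, EDTA, saponin, Triton X, SYBR Green I) is added and fluorescence measured next morning; values normalized to controls.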
Potency is read from the fitted curve at half-maximal effect.

| SMILES | activity, negative = inhibition | Potency |
| --- | --- | --- |
| CN(C)CCCOC1C(C(O)CO)OC2OC(C)(C)O[C@@H]21 (some centres not stated) | 16.1% [at 28.7 µM] |  |
| CCC(C)C(=O)OC1CCC=C2C=CC(C)C(CCC3CC(O)CC(=O)O3)[C@@H]21 (some centres not stated) | 5.28% [at 28.7 µM] |  |
| CC(=O)OC1CCC2C3CCc4cc(O)ccc4C3CCC12C (configuration not stated) | 2.39% [at 28.7 µM] |  |
| CC[C@@]12CCCN3CCc4c(n(c5ccccc45)[C@](O)(C(=O)OC)C1)C32 (some centres not stated) | 0.27% [at 28.7 µM] |  |
| NC(C(=O)O)[C@@H]1CC(Cl)=NO1 (some centres not stated) |  | 0.708 µM (active) |
| CN1CC(=O)N=C1N | 14.6% [at 28.7 µM] |  |
| OCC1OC([S-])[C@H](O)C(O)C1O.[Au+] (some centres not stated) | -14.6% [at 28.7 µM] |  |
| CC(C)C1CCC(C(=O)NC(Cc2ccccc2)C(=O)O)CC1 (configuration not stated) | 10.6% [at 28.7 µM] |  |
| CCC(CCC(C)C1CCC2C3CC=C4CC(O)CC[C@@]4(C)C3CC[C@@]12C)C(C)C (some centres not stated) | 2.25% [at 28.7 µM] |  |
| C[C@]12CCC(=O)C=C1CCC1C2C(=O)C[C@]2(C)C1CC[C@]2(O)C(=O)CO (some centres not stated) | -4.74% [at 28.7 µM] |  |
| OCC1O[C@H](OC2C(CO)O[C@@](O)(CO)C2O)C(O)C(O)C1O (some centres not stated) | 6.06% [at 28.7 µM] |  |
| CC1(C)OC2CO[C@]3(COS(N)(=O)=O)OC(C)(C)OC3C2O1 (some centres not stated) | 0.273% [at 28.7 µM] |  |
| CC1(C)OC2CC(=O)OC[C@@]23C1CC(=O)[C@]1(C)C3CC[C@@]2(C)C(c3ccoc3)OC(=O)C3O[C@@]321 (some centres not stated) | 14.6% [at 28.7 µM] |  |
| CCOC(=O)C1=CC(OC(CC)CC)C(NC(C)=O)C(N)C1 (configuration not stated) | 5.69% [at 28.7 µM] |  |
| COC1C=CO[C@@]2(C)Oc3c(C)c(O)c4c(O)c(c5c(nc6cc(C)ccn65)c4c3C2=O)NC(=O)/C(C)=C\C=CC(C)C(O)[C@@H](C)C(O)C(C)[C@@H](OC(C)=O)C1C (some centres not stated) |  | 3.16 µM (active) |
| COC(=O)C(Cc1ccccc1)NC(=O)C(N)CC(=O)O (stereo not drawn) (H-Asp-Phe-OMe; configuration not given here) | 15.1% [at 28.7 µM] |  |
| C[C@]12C=CC(=O)C=C1CCC1C2C(O)C[C@]2(C)C1CC[C@]2(O)C(=O)CO (some centres not stated) | 11.5% [at 28.7 µM] |  |

| SMILES | activity, negative = inhibition | Potency |
| --- | --- | --- |
| CC1(C)S[C@H]2C(NC(=O)[C@@H](N)c3ccc(O)cc3)C(=O)N2[C@@H]1C(=O)O (some centres not stated) | -20.3% [at 28.7 µM] |  |
| CC(C)=CCC[C@](C)(O)C1CC=C(C)CC1 (some centres not stated) | 1.79% [at 28.7 µM] |  |
| CO[C@]12C(COC(N)=O)C3=C(C(=O)C(C)=C(N)C3=O)N1CC1NC12 (some centres not stated) |  | 0.631 µM (active) |
| C[C@]1(c2ccccc2)OC(C(=O)O)=CC1=O | 0.914% [at 28.7 µM] |  |
| CC(=O)N[C@H](CC(C)C)C(=O)O | 5.25% [at 28.7 µM] |  |
| COc1ccc2cc(C(C)CO)ccc2c1 (configuration not stated) | 6.52% [at 28.7 µM] |  |
| COC1C=CO[C@@]2(C)Oc3c(C)c(O)c4c(O)c(c(C=NN5CCN(C)CC5)c(O)c4c3C2=O)NC(=O)/C(C)=C\C=CC(C)C(O)[C@@H](C)C(O)C(C)[C@H](OC(C)=O)C1C (some centres not stated) |  | 0.282 µM (active) |
| CC1CCC(C(C)C)C(=O)C1 (configuration not stated) | 13.3% [at 28.7 µM] |  |
| CNC1CC(N)[C@H](O)[C@@H](O[C@@H]2OC(CO)C3OC4(OC(C(N)CO)C(O)C(O)C4O)O[C@@H]3[C@H]2O)C1O (some centres not stated) | 13.5% [at 28.7 µM] |  |
| CCCC(=O)O[C@]1(C(=O)CO)CCC2[C@@H]3CCC4=CC(=O)CC[C@]4(C)C3C(O)C[C@]21C (some centres not stated) | 4.74% [at 28.7 µM] |  |
| CC(=O)[C@]1(O)CCC2C3C=C(Cl)C4=CC(=O)C5CC5[C@@]4(C)C3CC[C@]21C (some centres not stated) | 1.6% [at 28.7 µM] |  |
| CC(=O)N[C@@H]1C(O)OC(CO)C(O)C1O (some centres not stated) | 9.71% [at 28.7 µM] |  |
| C/C1=C2N=C(/C=C3N=C(/C(C)=C4\[N-]C(C)(C5N=C1C(C)(CCC(=O)NCC(C)OP(=O)([O-])O[C@H]1C(O)C(n6cnc7cc(C)c(C)cc76)O[C@@H]1CO)C5CC(N)=O)C(C)(CC(N)=O)C4CCC(N)=O)C(C)(CC(N)=O)C\3CCC(N)=O)C(C)(C)C/2CCC(N)=O.[CH2-]C1OC(n2cnc3c(N)ncnc32)C(O)C1O.[Co] (some centres not stated) | 9.12% [at 28.7 µM] |  |
| O=C1OC(CO)C(O)C(O)C1O (configuration not stated) | 14.3% [at 28.7 µM] |  |
| COc1cc(C2c3cc4c(cc3C(O[C@@H]3OC5COC(c6cccs6)OC5C(O)C3O)C3COC(=O)C23)OCO4)cc(OC)c1O (some centres not stated) |  | 2 µM (active) |
| Nc1nc2ncc(CNc3ccc(C(=O)NC(CCC(=O)O)C(=O)O)cc3)nc2c(=O)[nH]1 (configuration not stated) | 9.65% [at 28.7 µM] |  |

The compounds below were run on PC15 in the same assay as above. Settings: P. falciparum in erythrocytes, SYBR Green DNA, 72 h; series mostly up to 12.8 µM; activity, negative = inhibition: at the top concentration.
In short: as §1

| SMILES | activity, negative = inhibition | Potency |
| --- | --- | --- |
| CN(C)CCCOC1C(C(O)CO)OC2OC(C)(C)O[C@@H]21 (some centres not stated) | 4.94% [at 28.7 µM] |  |
| CCC(C)C(=O)OC1CCC=C2C=CC(C)C(CCC3CC(O)CC(=O)O3)[C@@H]21 (some centres not stated) | -12.3% [at 28.7 µM] |  |
| CC(=O)OC1CCC2C3CCc4cc(O)ccc4C3CCC12C (configuration not stated) | 18% [at 28.7 µM] |  |
| CC[C@@]12CCCN3CCc4c(n(c5ccccc45)[C@](O)(C(=O)OC)C1)C32 (some centres not stated) | 1.46% [at 28.7 µM] |  |
| NC(C(=O)O)[C@@H]1CC(Cl)=NO1 (some centres not stated) |  | 3.16 µM (active) |
| CN1CC(=O)N=C1N | 20% [at 28.7 µM] |  |
| OCC1OC([S-])[C@H](O)C(O)C1O.[Au+] (some centres not stated) | 7.25% [at 28.7 µM] |  |
| CC(C)C1CCC(C(=O)NC(Cc2ccccc2)C(=O)O)CC1 (configuration not stated) | -7.36% [at 28.7 µM] |  |
| CCC(CCC(C)C1CCC2C3CC=C4CC(O)CC[C@@]4(C)C3CC[C@@]12C)C(C)C (some centres not stated) | 7.5% [at 28.7 µM] |  |
| C[C@]12CCC(=O)C=C1CCC1C2C(=O)C[C@]2(C)C1CC[C@]2(O)C(=O)CO (some centres not stated) | -10.6% [at 28.7 µM] |  |
| OCC1O[C@H](OC2C(CO)O[C@@](O)(CO)C2O)C(O)C(O)C1O (some centres not stated) | 5.06% [at 28.7 µM] |  |
| CC1(C)OC2CO[C@]3(COS(N)(=O)=O)OC(C)(C)OC3C2O1 (some centres not stated) | -5.71% [at 28.7 µM] |  |
| CC1(C)OC2CC(=O)OC[C@@]23C1CC(=O)[C@]1(C)C3CC[C@@]2(C)C(c3ccoc3)OC(=O)C3O[C@@]321 (some centres not stated) | 3.92% [at 28.7 µM] |  |
| CCOC(=O)C1=CC(OC(CC)CC)C(NC(C)=O)C(N)C1 (configuration not stated) | -1.77% [at 28.7 µM] |  |
| COC1C=CO[C@@]2(C)Oc3c(C)c(O)c4c(O)c(c5c(nc6cc(C)ccn65)c4c3C2=O)NC(=O)/C(C)=C\C=CC(C)C(O)[C@@H](C)C(O)C(C)[C@@H](OC(C)=O)C1C (some centres not stated) |  | 12.6 µM (active) |
| COC(=O)C(Cc1ccccc1)NC(=O)C(N)CC(=O)O (stereo not drawn) (H-Asp-Phe-OMe; configuration not given here) | 4.05% [at 28.7 µM] |  |
| C[C@]12C=CC(=O)C=C1CCC1C2C(O)C[C@]2(C)C1CC[C@]2(O)C(=O)CO (some centres not stated) | 17.7% [at 28.7 µM] |  |

| SMILES | activity, negative = inhibition | Potency |
| --- | --- | --- |
| CC1(C)S[C@H]2C(NC(=O)[C@@H](N)c3ccc(O)cc3)C(=O)N2[C@@H]1C(=O)O (some centres not stated) | 0.384% [at 28.7 µM] |  |
| CC(C)=CCC[C@](C)(O)C1CC=C(C)CC1 (some centres not stated) | 9.18% [at 28.7 µM] |  |
| CO[C@]12C(COC(N)=O)C3=C(C(=O)C(C)=C(N)C3=O)N1CC1NC12 (some centres not stated) |  | 1.41 µM (active) |
| C[C@]1(c2ccccc2)OC(C(=O)O)=CC1=O | 5.33% [at 28.7 µM] |  |
| CC(=O)N[C@H](CC(C)C)C(=O)O | 6.93% [at 28.7 µM] |  |
| COc1ccc2cc(C(C)CO)ccc2c1 (configuration not stated) | -1.35% [at 28.7 µM] |  |
| COC1C=CO[C@@]2(C)Oc3c(C)c(O)c4c(O)c(c(C=NN5CCN(C)CC5)c(O)c4c3C2=O)NC(=O)/C(C)=C\C=CC(C)C(O)[C@@H](C)C(O)C(C)[C@H](OC(C)=O)C1C (some centres not stated) |  | 0.398 µM (active) |
| CC1CCC(C(C)C)C(=O)C1 (configuration not stated) | 13.9% [at 28.7 µM] |  |
| CNC1CC(N)[C@H](O)[C@@H](O[C@@H]2OC(CO)C3OC4(OC(C(N)CO)C(O)C(O)C4O)O[C@@H]3[C@H]2O)C1O (some centres not stated) | 0.938% [at 28.7 µM] |  |
| CCCC(=O)O[C@]1(C(=O)CO)CCC2[C@@H]3CCC4=CC(=O)CC[C@]4(C)C3C(O)C[C@]21C (some centres not stated) | 5.34% [at 28.7 µM] |  |
| CC(=O)[C@]1(O)CCC2C3C=C(Cl)C4=CC(=O)C5CC5[C@@]4(C)C3CC[C@]21C (some centres not stated) | -0.762% [at 28.7 µM] |  |
| CC(=O)N[C@@H]1C(O)OC(CO)C(O)C1O (some centres not stated) | 0.483% [at 28.7 µM] |  |
| C/C1=C2N=C(/C=C3N=C(/C(C)=C4\[N-]C(C)(C5N=C1C(C)(CCC(=O)NCC(C)OP(=O)([O-])O[C@H]1C(O)C(n6cnc7cc(C)c(C)cc76)O[C@@H]1CO)C5CC(N)=O)C(C)(CC(N)=O)C4CCC(N)=O)C(C)(CC(N)=O)C\3CCC(N)=O)C(C)(C)C/2CCC(N)=O.[CH2-]C1OC(n2cnc3c(N)ncnc32)C(O)C1O.[Co] (some centres not stated) | 7.48% [at 28.7 µM] |  |
| O=C1OC(CO)C(O)C(O)C1O (configuration not stated) | 6.55% [at 28.7 µM] |  |
| CNC1C(OC2C(O[C@@H]3C(O)C(O)[C@@H](N=C(N)N)C(O)C3N=C(N)N)OC(C)[C@@]2(O)CO)OC(CO)C(O)C1O (some centres not stated) | 11.1% [at 28.7 µM] |  |
| COc1cc(C2c3cc4c(cc3C(O[C@@H]3OC5COC(c6cccs6)OC5C(O)C3O)C3COC(=O)C23)OCO4)cc(OC)c1O (some centres not stated) |  | 4.47 µM (active) |
| Nc1nc2ncc(CNc3ccc(C(=O)NC(CCC(=O)O)C(=O)O)cc3)nc2c(=O)[nH]1 (configuration not stated) | 0.529% [at 28.7 µM] |  |
